rat GALR2 ag: agonists of rat galanin receptor 2 (GALR2). activation, % at 10 µM. cell-based GALR2 agonist screen. 16,000 tested, 0.5% active; in the data active = activation above about 15%
Nox1 inhibitor: human Nox1 inhibition; Q9Y5S8; HT29 cells, luminol chemiluminescence ROS; AID 1792; 16,000 tested, 0.81% active; inhibition, % at 6.7 µM
Target sequence (Q9Y5S8 whole entry, looked up): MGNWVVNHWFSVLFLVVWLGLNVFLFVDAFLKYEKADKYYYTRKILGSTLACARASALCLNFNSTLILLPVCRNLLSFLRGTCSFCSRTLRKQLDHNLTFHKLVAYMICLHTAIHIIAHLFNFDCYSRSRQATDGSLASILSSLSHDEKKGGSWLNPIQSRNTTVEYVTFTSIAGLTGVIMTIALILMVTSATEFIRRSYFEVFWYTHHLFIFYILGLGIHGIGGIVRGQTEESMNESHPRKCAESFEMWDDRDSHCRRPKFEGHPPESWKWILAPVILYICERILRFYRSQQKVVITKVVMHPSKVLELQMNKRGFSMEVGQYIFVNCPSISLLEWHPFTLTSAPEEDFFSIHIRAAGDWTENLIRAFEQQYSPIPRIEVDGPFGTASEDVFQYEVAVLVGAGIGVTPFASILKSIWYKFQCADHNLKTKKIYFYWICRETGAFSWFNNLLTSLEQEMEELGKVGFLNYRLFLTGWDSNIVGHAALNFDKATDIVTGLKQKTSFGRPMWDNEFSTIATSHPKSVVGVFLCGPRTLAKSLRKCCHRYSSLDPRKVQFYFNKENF
PME-1 Maybr inh: PME-1 (human) inhibition, Maybridge primary screen; Q9Y570; recombinant PME-1, FP-Rh probe fluorescence polarization; inhibition, % at 9 µM; 16,000 tested, 0.5% active; in the data active = inhibition above about 30%
Luminol counter: quenches luminol chemiluminescence in Nox1 counter-screen | HRP/luminol/H2O2 chemiluminescence counterscreen | inhibition, % at 6.7 µM | 16,000 tested, 0.4% active | AID 1823; also: reference of the scale not given here
Of the large screens only hits and unclear results are named; the others gave an inactive call. This is a sample that favours compounds with a hit; in the whole collection about 2.2% have one here. Rule as the data show it, unless noted: active = inhibition above about 75%; inactive = the rest.

Cc1ccc(NC(=O)c2c(F)cccc2Cl)cc1NS(C)(=O)=O	none
CSc1cccc(NC(=S)NCCCO)c1	none
C=CCn1c(CSc2ccccc2[N+](=O)[O-])n[nH]c1=S	Luminol counter 80.1
C/C(=N\NC(=S)NC(C)(C)C)c1sc(-c2ncc(C(F)(F)F)cc2Cl)nc1C	rat GALR2 ag 18.8
O=C(CC(C(=O)c1cccnc1)c1cccs1)c1ccc(Cl)cc1 (configuration not stated)	none
FC(F)(F)c1cccc(CSc2n[nH]c(=S)s2)c1	Luminol counter 99.0
CC(=O)/C(C=Nc1cc(C)c(O)c(Cl)c1)=C(\C)O	Nox1 inhibitor 91.9
CCN(CC)c1ccc(NC(=O)C2CCCCC2)c(N(CC)CC)n1	Nox1 inhibitor 75.0
Oc1c(Cl)cc(Cl)cc1C=Nc1ccccc1-c1nc2ccccc2[nH]1	none
Cc1ccc(NCN2C(=O)c3ccc([N+](=O)[O-])cc3C2=O)cc1	Nox1 inhibitor 76.8
Cc1c(S(=O)(=O)c2ccc(Cl)cc2)csc1C(=O)N/N=C/c1cccs1	none
O=C(c1c(F)cccc1F)N1CCCCC1Cn1cccc1 (configuration not stated)	none
Cc1cc(NC(=O)CN2CCOCC2)n(-c2ccccc2)n1	rat GALR2 ag 137
Cn1nc(-c2ccccc2)c(O)c(N=Nc2ccccc2)c1=O	Nox1 inhibitor 97.0
O=S(=O)(c1ccc(Cl)s1)N1CCN(C(c2ccccc2)c2ccccc2)CC1	none
N#C/C(=C\c1ccc(C#Cc2ccccc2)s1)C(=O)c1ccco1	rat GALR2 ag 15.9
CCOC(=O)c1sc(Nc2ccccc2)c(-c2nc3ccccc3[nH]2)c1N	PME-1 Maybr inh 31
CC(C)(C)OC(=O)N1CCN(C(=O)Nc2ccc(C(F)(F)F)cc2)CC1	none
CS(=O)(=O)/C(C#N)=C/c1cccn1S(=O)(=O)c1ccccc1	PME-1 Maybr inh 31.2
COC(=O)c1cccc(NC(=O)CC2C(=O)NCCN2C(=O)c2ccccc2)c1 (configuration not stated)	none
O=[N+]([O-])c1c(N2CCOCC2)ccc2nsnc12	rat GALR2 ag 55.5
CS(=O)(=NS(=O)(=O)c1ccc(Cl)cc1)c1ccsc1 (configuration not stated)	none
CCn1c(SCC(=O)Nc2sc3c(c2C#N)CCC(C)C3)nnc1-c1cccs1 (configuration not stated)	none
Cc1cc(C)nc(NCN2C(=O)c3ccccc3C2=O)c1	none
N#Cc1cccc(S(N)(=O)=O)c1	none
Nc1cnccc1C(F)(F)F	none
Cn1ncc(C(=O)NC(=O)Nc2ccc(F)cc2)c1[N+](=O)[O-]	Nox1 inhibitor 77.7
CSc1cccc(N/C(=N\S(=O)(=O)c2ccccc2)SCC(=O)O)c1	none
Nc1nc2[nH]c(=S)[nH]c2c(=O)[nH]1	Nox1 inhibitor 92.5
COCCCNC(=S)NNC(=S)NCCCOC	none
O=C1CSc2ccc(C(F)(F)F)cc2N1Cc1c(Cl)cccc1Cl	PME-1 Maybr inh 36.6
COC(=O)c1sccc1NC(=S)NCCN1CCNC1=O	Luminol counter 98.9
S=c1nc[nH]c2[nH]ncc12	Luminol counter 80.5
CC(=O)Nc1ccc(NC(=O)c2c(Cl)cccc2Cl)c(C)c1	rat GALR2 ag 41.2
CSc1cccc(N/C(=N\S(=O)(=O)c2ccccc2)NN)c1	PME-1 Maybr inh 43.4
C=CCn1c(-c2ccccc2)n[nH]c1=S	Luminol counter 97.4
CCOC(Cc1nnc(SCC(=O)Nc2ccc(Cl)cc2Cl)n1C)OCC	none
Cc1cccc(NNC(=O)C2CCC2)c1	Luminol counter 101.0
Cc1nc(-c2nnc(-c3ccccc3Cl)o2)c(C(F)(F)F)o1	none
Nc1nc(NCc2ccccn2)n[nH]1	Nox1 inhibitor 89.9
CC(C)(C)c1csc(NNC(=O)c2ccc(Cl)cc2)n1	Nox1 inhibitor 85
FC(F)(F)c1ccn(-c2nc(-c3ccccc3)ns2)n1	none
CC(=O)OCC(=O)C1(O)CCC2C3CCC4=CC(=O)C=CC4(C)C3C=CC21C (configuration not stated)	none
N#C/C(=C\c1cc(Cl)cc(Cl)c1O)C(N)=S	none
O=C1CC(c2ccccc2)C2=C(COC2=O)N1 (configuration not stated)	none
O=C1NC(=S)NC(=O)C1=Cc1c(F)cccc1Cl	none
S=c1[nH]c2cccnc2s1	Luminol counter 100.2
Cc1ccc(S(=O)(=O)NC(=O)Nc2ccc3c(c2)C(=O)OC3)cc1	none
Cc1cc(NNC(=O)c2ccccc2Cl)nc2c1c(C)nn2C	Nox1 inhibitor 78.3
CCOC(=O)c1nsc(/C(C)=N/Nc2ccccc2)c1N	Nox1 inhibitor 97.8
O=C(O)c1ccc(OCc2ccccc2)cc1	none
CCC(C)(C)C1CCc2c(sc(NC(=O)c3ccccc3C(=O)O)c2C#N)C1 (configuration not stated)	PME-1 Maybr inh 33.0
COC(=O)c1sccc1NC(=O)CC1C(=O)NCCN1C(=O)c1ccccc1 (configuration not stated)	PME-1 Maybr inh 46.5
COCCCNC(=S)NNC(=O)CC#N	Luminol counter 98
COC(=O)c1ccsc1NC(=O)c1cncc(Br)c1	none
CN(C)CCCNc1sc(-c2ccccn2)c([N+](=O)[O-])c1[N+](=O)[O-]	PME-1 Maybr inh 64.8
CCOC(=O)/C(C)=N/Nc1ccc(OC(F)(F)F)cc1	none
c1ccc2c(c1)Nc1nc3ccccc3nc1O2	none
Cc1ccc(S(=O)(=O)NC(=O)Nc2ccc(N(C)C)cc2)cc1	PME-1 Maybr inh 40.6
CCCCC#Cc1ccc(C(=O)NNC(=O)c2ccccc2)o1	none
O=[N+]([O-])c1c(Sc2ccccn2)sc(Sc2ccccn2)c1[N+](=O)[O-]	none
COc1ccc(S(=O)(=O)Nc2cc(C)c(C)cc2[N+](=O)[O-])c(OC)c1	PME-1 Maybr inh 32.6
O=[N+]([O-])c1ccc(OS(=O)(=O)c2cccc3nsnc23)cc1	rat GALR2 ag 47.0
c1ccc(-c2nsc(-n3ccc(-c4cccs4)n3)n2)cc1	rat GALR2 ag 19.9
Cc1nnsc1C(=O)N/N=C/c1ccc([N+](=O)[O-])s1	none
Nc1nc(NCc2cccnc2)n[nH]1	Nox1 inhibitor 76.9
COC(=O)C1=C(Nc2ccc(OS(=O)(=O)c3ccc(F)cc3F)cc2)CSC1	none
C=CCNC(=S)NNC(=O)CSc1ccccc1[N+](=O)[O-]	none
Nc1nc2ccccc2c(=O)[nH]1	none
CS(=O)(=NS(=O)(=O)c1cccc2nsnc12)c1ccc(Cl)cc1 (configuration not stated)	none
CCC(CO)NC(=S)Nc1ccsc1C(=O)OC (configuration not stated)	none
COc1cccc(NC(=S)NNc2ccc([N+](=O)[O-])cc2)c1	Nox1 inhibitor 98
CN1CCN(c2ccc(NC(=O)Nc3ccc(C(F)(F)F)cc3)cc2)CC1	PME-1 Maybr inh 36.1
c1cncc(-c2csc(-c3cccnc3)n2)c1	PME-1 Maybr inh 33.8
Nc1ccc(Nc2ccc(N)cc2S(=O)(=O)O)cc1	PME-1 Maybr inh 44.3
Cc1nc2ccc([N+](=O)[O-])cc2nc1C	none
Nc1nccnc1C(=O)NNS(=O)(=O)c1ccc(Cl)cc1	none
O=[N+]([O-])c1ccc2nc3c(O)c4ccccc4c(O)c3nc2c1	PME-1 Maybr inh 37.7
CCOC(=O)c1sc(-c2ncc(C(F)(F)F)cc2OCC)nc1C	none
O=C(/C(=N/N=C/c1ccccn1)c1ccccc1)c1ccccc1	none
c1ccc2c(c1)Nc1nc3ccccc3nc1N2	Nox1 inhibitor 84.8
COc1ccccc1N1CCN(CCCCNC(=S)Nc2cc(C)cc(C)c2)CC1	none
